According to PubChem BioAssay AID2669 (National Center for Advancing Translational Sciences (NCATS), 2010):
Records with an inconclusive call do not appear. Calls of active or inactive are those of the source. Calls come from the whole dose curve; as a rule, active = well fitted inhibition curve with a large enough effect; inconclusive = small, poorly fitted or top-dose-only effect, or effect the other way; inactive = flat fitted curve, though single readings scatter.

Experiment: qHTS Assay Multiplex Screening to Identify Dual Action Probes in a Cell Model of Huntington: Cytoprotection (Protease relase)
Conditions: PC12 HttQ103 cells, Cytotox-Glo protease release, 40 h; series mostly up to 46.1 µM
Outline: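 Inducible PC12 line expressing HTT exon 1 (Q103)-GFP, induced with 100 nM tebufenozide (final) and treated with compounds. Cytoprotection read as released protease activity by Cytotox-Glo luminescence.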
In the case of `C[C@]12CC[C@@H]3c4ccc(OC(=O)c5ccccc5)cc4CC[C@H]3[C@@H]1CC[C@@H]2O`, the Potency is reported as “inactive”.
In the case of `Cn1nnnc1Sc1ncnc2scc(-c3ccccc3Br)c12`, the Potency is reported as 14.1 µM (active).
In the case of `Cn1nnnc1Sc1ncnc2scc(-c3cccc(Cl)c3)c12`, the Potency is reported as 11.2 µM (active).
With `NC(=O)C1CCN(CCC(=O)Nc2ccc(Br)cc2)CC1` the Potency was “inactive”.
With `c1csc(-c2cn3c(n2)SCC3)c1` the Potency was “inactive”.
In the case of `Cc1noc(C)c1COC(=O)Cc1ccc(Cl)cc1`, the Potency is reported as “inactive”.
In the case of `O=C(CNc1ccc(Oc2ccccc2)cc1)N1CCOCC1`, the Potency is reported as 14.1 µM (active).
With `Cn1nnnc1Sc1ncnc2scc(-c3cccc([N+](=O)[O-])c3)c12` the Potency was 12.6 µM (active).
With `Cc1ccc(-c2csc3ncnc(Sc4nnnn4C)c23)cc1` the Potency was 14.1 µM (active).
In the case of `Cn1nnnc1Sc1ncnc2scc(-c3ccc(-c4ccccc4)cc3)c12`, the Potency is reported as 10 µM (active).
With `Cc1cc(NC(=O)CCS(=O)(=O)c2nc(-c3ccccc3)cc(C(F)(F)F)n2)no1` the Potency was “inactive”.
In the case of `CCOC(=O)N1CCN(C(=O)CSCC(=O)Nc2nc(-c3ccc(-c4ccccc4)cc3)cs2)CC1`, the Potency is reported as 3.16 µM (active).
In the case of `Fc1ccc(N2CCN(c3ncnc4nc[nH]c34)CC2)cc1`, the Potency is reported as 4.47 µM (active).
For `Cn1nnnc1Sc1ncnc2scc(-c3ccccc3S(C)(=O)=O)c12`, the Potency was “inactive”.
In the case of `Cn1nnnc1Sc1ncnc2scc(-c3ccccc3Cl)c12`, the Potency is reported as 15.8 µM (active).
For `Cc1ccc(S(=O)(=O)CCc2nc3ccccc3n2CCC#N)cc1`, the Potency was 25.1 µM (active).
For `C=CS(=O)(=O)c1ccc(Oc2ccc(S(=O)(=O)C=C)cc2)cc1`, the Potency was 10 µM (active).
In the case of `C=C1CCC2[C@](C)(CO)[C@H](O)CC[C@@]2(C)[C@@H]1C/C=C1/C(=O)OC[C@H]1O` (some centres not stated), the Potency is reported as “inactive”.
With `CC(=O)OCC1=C(C(=O)O)N2C(=O)[C@@H](NC(=O)Cc3cccs3)[C@H]2SC1` the Potency was “inactive”.
For `N#CCSc1nc2ccc(N3CCCCC3)cc2c(=O)n1Cc1ccccc1`, the Potency was 22.4 µM (active).
With `Cn1nnnc1Sc1ncnc2scc(-c3ccc(F)cc3)c12` the Potency was 15.8 µM (active).
For `N#Cc1ccsc1NC(=O)CSc1ncnc2ccccc12`, the Potency was “inactive”.
